Common to all, as to assay: yeast three-hybrid, YBZ-1, SC-Leu-His + 0.5 mM 3-AT, 4 days
What all share (settings): tags: N-Gal4 AD-HA kept; label: inside an RPR1-promoter hybrid RNA with tandem MS2 sites; ssRNA

Test [1] concerns the target PUM1 PUF domain R3-VRW (Homo sapiens, UniProt Q14671 828-1176, C935V;Q939W). In outline:
(§1)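 Pumilio-1 PUF domain libraries, randomized at the three base-contacting residues of each repeat, were co-expressed with matching RNA elements from a centromeric plasmid in strain YBZ-1, which carries a LexA–MS2 coat fusion and a HIS3 reporter. Transformants grew for four days on SC-Leu (input) or on SC-Leu-His + 0.5 mM 3-AT (selection), and the repeat regions were PCR-amplified and Illumina-sequenced. The interaction score is the log change in variant frequency from input to selection. That logarithm is base 2, with a pseudocount of 1 where a variant was absent.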

The target in test [2] is PUM1 PUF domain R8-KNR (Homo sapiens, UniProt Q14671 828-1176, N1122K;Y1123N;Q1126R). The method, boiled down: as §1
For test [3], the target named is T1, PUM1 PUF domain R6-FYI (Homo sapiens, UniProt Q14671 828-1176, N1043F;Q1047I).
T1 sequence: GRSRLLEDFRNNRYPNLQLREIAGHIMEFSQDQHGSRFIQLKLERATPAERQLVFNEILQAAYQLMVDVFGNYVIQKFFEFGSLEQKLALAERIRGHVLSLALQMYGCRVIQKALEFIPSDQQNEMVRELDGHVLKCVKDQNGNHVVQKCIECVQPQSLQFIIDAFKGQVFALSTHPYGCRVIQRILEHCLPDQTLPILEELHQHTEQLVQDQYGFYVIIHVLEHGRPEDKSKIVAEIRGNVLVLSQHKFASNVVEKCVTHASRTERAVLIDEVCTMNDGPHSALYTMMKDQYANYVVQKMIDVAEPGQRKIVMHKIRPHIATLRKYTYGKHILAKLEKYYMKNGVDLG
The method, boiled down:
as §1

The target in test [4] is PUM1 PUF domain R1-VFR (Homo sapiens, UniProt Q14671 828-1176, S863V;R864F;Q867R). The method, boiled down:
as §1

In test [5] the target is PUM1 PUF domain R1-RFI (Homo sapiens, UniProt Q14671 828-1176, S863R;R864F;Q867I). The method, boiled down:
as §1

Test [6] has as its target PUM1 PUF domain R1-KIE (Homo sapiens, UniProt Q14671 828-1176, S863K;R864I;Q867E). In outline: as §1
Test [7] has as its target PUM1 PUF domain R1-GAS (Homo sapiens, UniProt Q14671 828-1176, S863G;R864A;Q867S). The method, boiled down:
as §1

The target in test [8] is PUM1 PUF domain R7-RKR (Homo sapiens, UniProt Q14671 828-1176, S1079R;N1080K;E1083R). The method, boiled down:
as §1

Test [9] has as its target PUM1 PUF domain R3-RMK (Homo sapiens, UniProt Q14671 828-1176, C935R;R936M;Q939K). In outline:
as §1

This note sets out measurements from PMC8384837, “Expanding the binding specificity for RNA recognition by a PUF domain”.

Consider “GGCUAGAACUAGUGGAUCCCCCGGCGCCCGGCGGCUCGAGCCCGGGUAAGUGUAAAUAGUCUGCAUGCCGCCGGGCGCCAUGCCUGCAGGUCGACUCUAGAAAACAUG”, for which the binding signal in [1] is 3.7 log2 enrichment (interaction score); in test [2] it was 1.82 log2 enrichment (interaction score); in [3], 2.78 log2 enrichment (interaction score).

Regarding “GGCUAGAACUAGUGGAUCCCCCGGCGCCCGGCGGCUCGAGCCCGGGUAAGUGUAAAUUGUCUGCAUGCCGCCGGGCGCCAUGCCUGCAGGUCGACUCUAGAAAACAUG”, the binding signal in test [4] is 1.47 log2 enrichment (interaction score); in test [5], 2.47 log2 enrichment (interaction score); in test [6], 3.28 log2 enrichment (interaction score).

For the sequence “GGCUAGAACUAGUGGAUCCCCCGGCGCCCGGCGGCUCGAGCCCGGGUAAGUGUAAAUCGUCUGCAUGCCGCCGGGCGCCAUGCCUGCAGGUCGACUCUAGAAAACAUG”, the binding signal in test [4] is 3.96 log2 enrichment (interaction score); in [7], 2.52 log2 enrichment (interaction score).

Take “GGCUAGAACUAGUGGAUCCCCCGGCGCCCGGCGGCUCGAGCCCGGGUAAGUUUAAAUAGUCUGCAUGCCGCCGGGCGCCAUGCCUGCAGGUCGACUCUAGAAAACAUG”: the binding signal in [8] is 2.99 log2 enrichment (interaction score).

As for “GGCUAGAACUAGUGGAUCCCCCGGCGCCCGGCGGCUCGAGCCCGGGUAAGCGUAAAUAGUCUGCAUGCCGCCGGGCGCCAUGCCUGCAGGUCGACUCUAGAAAACAUG”, the binding signal in [2] was 2.46 log2 enrichment (interaction score).

With “GGCUAGAACUAGUGGAUCCCCCGGCGCCCGGCGGCUCGAGCCCGGGUAAGUGUAAUUAGUCUGCAUGCCGCCGGGCGCCAUGCCUGCAGGUCGACUCUAGAAAACAUG”, in test [9], the binding signal was 4.31 log2 enrichment (interaction score).
